Reference: PubChem BioAssay AID743342 (Broad Institute, 2014)
Measured potencies and affinities stand elsewhere.

These molecules were tested on Drosophila bursicon receptor LGR2 (rickets) (assay: inhibition of bursicon-driven LGR2 cAMP signaling – cell-based, HEK293, CRE-luciferase reporter, cherry pick, dose response (AID 743342)). Details: bursicon antagonist, 4 h; series mostly up to 35 µM; activity change, negative = inhibition: at the top concentration;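 active = every replicate test run was called active, each showing a signal decrease within twice the top valid dose; inconclusive = replicate test runs disagree on the call; inactive = every test run inactive, including signal moving upward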.

Activity change, negative = inhibition, inactive:
CC(C)NC(=O)Nc1ccc2c(c1)C(=O)N([C@H](C)CO)C[C@@H](C)[C@H](CN(C)S(C)(=O)=O)OCCCC[C@H](C)O2 0.859%, Cc1ccc(S(=O)(=O)Nc2ccc3c(c2)C(=O)N([C@H](C)CO)C[C@@H](C)[C@H](CN(C)S(=O)(=O)c2cccs2)OCCCC[C@@H](C)O3)cc1 -19%, C[C@H](CO)N1C[C@H](C)[C@H](CN(C)C(=O)Cc2ccccc2)OCCCC[C@H](C)Oc2ccc(NC(=O)Nc3ccc(C(F)(F)F)cc3)cc2C1=O -29.2%, COc1ccc(S(=O)(=O)Nc2ccc3c(c2)C(=O)N([C@@H](C)CO)C[C@@H](C)[C@H](CN(C)C(=O)Nc2cccc4ccccc24)OCCCC[C@H](C)O3)cc1 -13.7%, C[C@@H]1CN([C@@H](C)CO)C(=O)c2cc(NS(C)(=O)=O)ccc2O[C@@H](C)CCCCO[C@@H]1CN(C)Cc1ccc(C(F)(F)F)cc1 -20%, C[C@@H]1CCCCO[C@H](CN(C)CC2CCCCC2)[C@H](C)CN([C@H](C)CO)C(=O)c2cc(NS(=O)(=O)c3ccccc3)ccc2O1 -12.9% [at 30 µM], COc1ccc(S(=O)(=O)Nc2ccc3c(c2)C(=O)N([C@H](C)CO)C[C@H](C)[C@H](CN(C)S(=O)(=O)c2ccc(F)cc2)OCCCC[C@@H](C)O3)cc1 -15.2%, Cc1noc(C)c1S(=O)(=O)Nc1ccc2c(c1)C(=O)N([C@H](C)CO)C[C@H](C)[C@H](CN(C)C(=O)Nc1ccc(F)cc1)OCCCC[C@@H](C)O2 -2.2%, COc1ccc(S(=O)(=O)Nc2ccc3c(c2)C(=O)N([C@@H](C)CO)C[C@H](C)[C@@H](CN(C)C(=O)Nc2cccc4ccccc24)OCCCC[C@H](C)O3)cc1 -15.9%
